Results on 8 compounds are retold here after PubChem BioAssay.

Activity calls are given as the source filed them.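 The calls were made as follows, unless noted: active = inhibition above 20% together with a positive visual image hit; inconclusive = visual image hit but inhibition not above 20%; inactive = no visual image hit.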

Assay [1] in a line: inhibitors of TNFa-induced NFkB p65 translocation, primary screen, imaging, HUVEC, MLSMR starter and 10KST1 sets (AID 438).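 Also: compound added about 3h40 before a 20 min TNFalpha stimulation.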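 As to inhibition: signal is the nuclear over cytoplasmic p65 intensity ratio per well.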 As to conditions: HUVEC TNFa-induced p65 nuclear translocation; cell count: measured here: nuclei count (cytotoxicity indicator), at 2.08 µM; inhibition: at 2 µM, stronger effect = higher value, 0% TNFa-plus-vehicle, 100% no-TNFa wells.
A short description of assay [2]: reduction of polyQ htt aggregates in cells – imaging, exon1htt(103Q)mCFP cells, high-content imaging, primary screen (AID 483;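 active = visual image review flags a hit and inhibition of aggregation exceeds 20%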;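 also: compound exposure lasted 3 days before fixation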;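 as to nuclei count: percent of the per-plate median nuclei count of sample wells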). As to conditions: exon1htt(103Q)mCFP cell line, aggregate imaging, at 2 µM; inhibition of aggregation: stronger effect = higher value; nuclei count: measured here: cell count, toxicity.
Assay [3] is described as follows: endothelial E-selectin expression blockers – imaging, HUVEC, immunofluorescence, MLSMR starter and 10KST1 sets, primary screen (AID 487;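 active = visually confirmed hit in the image check and inhibition above 20%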;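 as to inhibition: signal is fraction of cell area covered by stained E-selectin grains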;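 as to nuclei count: 100% = median nuclei count of all wells on the same plate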). The conditions noted are these: HUVEC TNFalpha-induced E-selectin immunofluorescence imaging, at 2 µM; inhibition: stronger effect = higher value; nuclei count: measured here: cell number, toxicity.
Assay [4] has as its target Voltage-gated potassium channel subunit beta-2 (Rattus norvegicus) (UniProt P62483). Nature of the assay: inhibitors of rat Kvbeta2 reductase activity – biochemical, NADPH fluorescence, primary screen (AID 622;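 active = fluorescence slope higher than the sample average by over 3 SD, cut at about -0.22 in these data, passing the limit was not always enough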;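 also: slope of raw intensity against log time taken from 70 to 1610 s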). The conditions noted are these: recombinant KvBeta, 4-cyanobenzaldehyde reduction, at 10 µM, stronger effect = higher value.
For assay [5] the target is unchanged. The assay is described as follows: enhancers of rat Kvbeta2 NADPH turnover – biochemical, NADPH fluorescence, primary screen (AID 623;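 active = NADPH fluorescence slope more negative than the mean of all samples by about 3 SD, 99.7% confidence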;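 also: fluorescence intensity change per second fitted from 20 to 320 s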). As to conditions: Recombinant KvBeta, NADPH fluorescence decrease slope, 10 min; at 10 µM; stronger effect = lower value.
Assay [6] concerns the target Alpha-2C adrenergic receptor (Homo sapiens) (UniProt P18825). Nature of the assay: compounds altering alpha2C-coupled GIRK flux – cell-based, HEK293 alpha2C/GIRK1/2, thallium flux, primary screen (AID 624;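 active = fluorescence slope after compound addition differing from the mean of all screened samples at 99.7% confidence, in either direction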;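 also: slope of fluorescence ratio to pre-addition baseline per second over 15 to 24 s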). As to conditions: thallium flux BTC fluorescence, at 10 µM, actives lie on both sides.
Assay [7] can be described thus: blockers of RIG-like receptor reporter activation – cell-based, Sendai virus stimulus, luciferase, 10K MLSCN set, TLR/RLR signaling modifier project, primary screen (AID 602276;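 active = inhibition at or above 50% at 10 µM; inactive = inhibition below 50%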;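 also: firefly luciferase from ISG56 promoter only with Renilla not read in this screen; 0% = Sendai virus plus DMSO and 100% = medium plus DMSO without virus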). The conditions noted are these: HEK293 RL24 IRF3 luciferase reporter, at 10 µM, stronger effect = higher value.
A short description of assay [8]: TLR3 IRF3 reporter activation blockers – cell-based, poly I:C stimulus, luciferase, 10K MLSCN set, primary screen (AID 602277;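 active = inhibition of the reporter signal at or above 50%; inactive = inhibition below 50%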). As to conditions: HEK293-TLR3 RL24 IRF3 luciferase reporter, at 10 µM, stronger effect = higher value. (In general: A reporter such as luciferase makes a cellular process visible.)

Sequence of Voltage-gated potassium channel subunit beta-2 (Rattus norvegicus) (P62483 whole entry, looked up): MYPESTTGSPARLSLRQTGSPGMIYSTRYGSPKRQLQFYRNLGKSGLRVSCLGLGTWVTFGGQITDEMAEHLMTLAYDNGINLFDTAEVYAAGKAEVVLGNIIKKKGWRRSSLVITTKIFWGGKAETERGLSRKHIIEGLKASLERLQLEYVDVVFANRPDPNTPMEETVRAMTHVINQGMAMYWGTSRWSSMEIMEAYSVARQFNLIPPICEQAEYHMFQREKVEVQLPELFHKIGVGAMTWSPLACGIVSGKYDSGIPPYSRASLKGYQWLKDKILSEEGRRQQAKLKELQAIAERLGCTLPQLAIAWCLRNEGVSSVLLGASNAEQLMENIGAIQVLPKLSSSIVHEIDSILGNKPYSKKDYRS
Sequence of Alpha-2C adrenergic receptor (Homo sapiens) (P18825 whole entry, looked up): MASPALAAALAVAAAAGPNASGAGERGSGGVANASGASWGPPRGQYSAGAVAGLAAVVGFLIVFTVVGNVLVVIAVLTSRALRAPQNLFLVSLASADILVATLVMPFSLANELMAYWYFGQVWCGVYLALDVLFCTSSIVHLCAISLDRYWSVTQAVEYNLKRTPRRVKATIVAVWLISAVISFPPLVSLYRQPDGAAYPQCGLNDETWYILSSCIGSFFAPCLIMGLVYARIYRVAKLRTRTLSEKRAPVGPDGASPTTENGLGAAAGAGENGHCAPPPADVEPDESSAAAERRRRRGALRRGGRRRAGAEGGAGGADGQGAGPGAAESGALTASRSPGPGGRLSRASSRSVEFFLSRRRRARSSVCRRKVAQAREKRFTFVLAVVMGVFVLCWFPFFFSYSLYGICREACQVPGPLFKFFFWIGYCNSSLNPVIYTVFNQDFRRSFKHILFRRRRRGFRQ

As a reminder, the inhibition is the change of the read-out against control, counted positive when it falls. Take `CCOC(=O)CC(=O)c1cc(OC)c(OC)c(OC)c1`: the cell count in assay [1] was determined as 640. Besides, the inhibition was -0.6% (inactive) in assay [1], -56% (inactive) in assay [3], 5.89% (inactive) in assay [7] and 12.4% (inactive) in assay [8]. For the same compound, the inhibition of aggregation in assay [2] was -4.2% (inactive). The nuclei count in assay [2] is 105%; in assay [3], 106%. Besides, the fluorescence slope in assay [4] is -0.432 (inactive). Also, the NADPH fluorescence slope in assay [5] was -2.1e-05 (inactive). Further, the slope in assay [6] is 0.00534 (inactive).

Regarding `Cc1cc(C)nc(NC(=O)c2cnc3sccn3c2=O)n1`, the cell count in assay [1] worked out at 650. In addition, the inhibition in assay [1] was -14% (inactive); in assay [3], -14.9% (inactive); in assay [7], 17.6% (inactive); in assay [8], 47.4% (inactive). Further, the inhibition of aggregation in assay [2] is 18.2% (inactive). Further, the figures for the nuclei count in assay [2] and in assay [3] were 84.7% and 110%, respectively. Also, in assay [4], the fluorescence slope was -0.528 (inactive). Also, the NADPH fluorescence slope in assay [5] was -3.1e-05 (inactive). For the same compound, the slope in assay [6] is 0.00661 (inactive).

Take `Cc1c(C(=O)Nc2cnccn2)oc2ccccc12`: the cell count in assay [1] came out at 370. Moreover, the inhibition was 7.3% (inactive) in assay [1], -97.6% (inactive) in assay [3], 0.764% (inactive) in assay [7] and -4.49% (inactive) in assay [8]. Besides, in assay [2], the inhibition of aggregation was 7.5% (inactive). Also, the nuclei count in assay [2] was 95.3%; in assay [3], 108%. The fluorescence slope in assay [4] is -0.371 (inactive). Besides, the NADPH fluorescence slope in assay [5] is 4.4e-05 (inactive). Also, the slope in assay [6] was 0.00977 (inactive).

In the case of `O=C(Nc1cccc(C(F)(F)F)c1)c1ccco1`, the cell count in assay [1] worked out at 580. Further, the inhibition in assay [1] was -5.4% (inactive); in assay [3], -33.8% (inactive); in assay [7], -7.21% (inactive); in assay [8], -42.6% (inactive). The inhibition of aggregation in assay [2] was 4.3% (inactive). For the same compound, the nuclei count amounted to 113% in assay [2] and 99.3% in assay [3]. Further, the fluorescence slope in assay [4] was -0.617 (inactive). Moreover, the NADPH fluorescence slope in assay [5] is -5.6e-05 (inactive). Moreover, the slope in assay [6] is 0.00406 (inactive).

Consider `CC(C)(Oc1ccc(Cl)cc1)C(=O)NC1CCSC1=O` (stereo not drawn), for which the cell count in assay [1] turned out to be 620. The inhibition in assay [1] is -7.5% (inactive); in assay [3], -63.4% (inactive); in assay [7], 10.9% (inactive); in assay [8], 15.9% (inactive). In addition, the inhibition of aggregation in assay [2] is -23.8% (inactive). Further, the nuclei count in assay [2] came to 112%; in assay [3], 103%. In assay [4], the fluorescence slope is -0.502 (inactive). Moreover, in assay [5], the NADPH fluorescence slope was -2.8e-05 (inactive). Further, in assay [6], the slope is 0.00406 (inactive).

As to `O=C1NC(Cc2c[nH]c3ccccc23)C(=O)N1CCOc1ccccc1` (stereo not drawn), in assay [1], the cell count came out at 674. Also, the inhibition in assay [1] was 4.9% (inactive); in assay [3], -14.9% (inactive); in assay [7] it was 13.6% (inactive); in assay [8] it was 19.7% (inactive). In assay [2], the inhibition of aggregation was 3.1% (inactive). Moreover, the results for the nuclei count in assay [2] and in assay [3] were 120% and 138%, respectively. Further, the fluorescence slope in assay [4] is -0.429 (inactive). In addition, the NADPH fluorescence slope in assay [5] was -4.2e-05 (inactive). In addition, the slope in assay [6] was 0.00422 (inactive).

Regarding `CN(CCNS(=O)(=O)c1ccc2c(c1)oc(=O)n2C)Cc1ccccc1`, the cell count in assay [1] is 739. Further, the inhibition was -6.7% (inactive) in assay [1], -65.3% (inactive) in assay [3], 9.41% (inactive) in assay [7] and 39.8% (inactive) in assay [8]. In addition, the inhibition of aggregation in assay [2] was -7.2% (inactive). The values for the nuclei count in assay [2] and in assay [3] were 95.2% and 119%, respectively. Also, the fluorescence slope in assay [4] is -0.604 (inactive). Besides, the NADPH fluorescence slope in assay [5] is -4.2e-05 (inactive). Moreover, in assay [6], the slope was 0.0075 (inactive).

Turning to `Cc1cc(NC(=O)c2cnn3c(C(F)F)cc(C4CC4)nc23)no1`, the cell count in assay [1] came out at 747. For the same compound, the inhibition is -3.3% (inactive) in assay [1], 27.3% (inactive) in assay [3], 9.48% (inactive) in assay [7] and 19.3% (inactive) in assay [8]. For the same compound, in assay [2], the inhibition of aggregation was 23% (inactive). For the same compound, the figures for the nuclei count in assay [2] and in assay [3] were 100% and 98.5%, respectively. Also, in assay [4], the fluorescence slope is -0.486 (inactive). Further, the NADPH fluorescence slope in assay [5] is -3.5e-05 (inactive). Also, in assay [6], the slope is 0.00638 (inactive).
